In all, about 33,000 sequences were measured (“E-score (-0.5 to 0.5)”: median about -0.021, highest 2% from about 0.32 on). The entries come from a sample that favours the highest values as a whole.
The sequences below were run against T1, Zap1 (UniProt P47043) (assay: PBM E-score (8-mer binding enrichment) (E-score (-0.5 to 0.5)); higher = stronger / more preferred TF binding). Settings: protein concentration: 200 nM; construct: GST-full length.
T1 sequence: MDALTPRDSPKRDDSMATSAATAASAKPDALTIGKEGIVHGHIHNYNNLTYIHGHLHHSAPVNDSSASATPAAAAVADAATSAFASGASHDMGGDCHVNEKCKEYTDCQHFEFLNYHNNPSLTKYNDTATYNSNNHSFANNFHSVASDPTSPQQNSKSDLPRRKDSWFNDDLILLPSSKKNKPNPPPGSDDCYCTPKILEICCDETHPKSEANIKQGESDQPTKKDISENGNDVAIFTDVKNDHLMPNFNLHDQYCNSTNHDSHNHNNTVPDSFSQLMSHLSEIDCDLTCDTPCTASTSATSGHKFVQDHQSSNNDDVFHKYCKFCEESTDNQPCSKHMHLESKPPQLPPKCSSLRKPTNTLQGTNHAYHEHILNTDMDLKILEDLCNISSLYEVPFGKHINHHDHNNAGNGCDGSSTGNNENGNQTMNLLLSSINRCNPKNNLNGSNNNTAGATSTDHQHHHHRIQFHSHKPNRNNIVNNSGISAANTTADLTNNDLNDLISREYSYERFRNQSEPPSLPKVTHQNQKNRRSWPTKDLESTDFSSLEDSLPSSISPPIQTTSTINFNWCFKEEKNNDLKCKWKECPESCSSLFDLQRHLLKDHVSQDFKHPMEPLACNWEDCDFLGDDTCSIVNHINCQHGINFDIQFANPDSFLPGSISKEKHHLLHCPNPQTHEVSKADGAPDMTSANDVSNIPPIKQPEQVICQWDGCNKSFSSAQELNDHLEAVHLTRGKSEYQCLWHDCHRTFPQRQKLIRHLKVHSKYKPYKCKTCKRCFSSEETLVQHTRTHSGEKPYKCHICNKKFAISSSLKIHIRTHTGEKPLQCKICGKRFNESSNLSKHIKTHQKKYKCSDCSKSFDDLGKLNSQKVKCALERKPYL
Description: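 Universal 'all 10-mer' protein binding microarrays (Agilent AMADID 015681) probed with GST-tagged S. cerevisiae TFs (full-length or DBD) made by in vitro transcription/translation (PURExpress), about 100-200 nM. Bound TF was detected with fluorescent anti-GST. Each ungapped 8-mer (which stands for itself and its reverse complement) is scored by the PBM enrichment score (E-score), a modified Wilcoxon-Mann-Whitney statistic from -0.5 to +0.5, computed with the Universal PBM Analysis Suite. Scale: above 0.35 generally sequence-specific binding.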

In order of rising “PBM E-score” value:
1. CCTCCCAG  -0.291
2. CGTACAGA  -0.231
3. ACAGGGGG  -0.225
4. AGGGGCAG  -0.186
5. ACGTAAGC  -0.186
6. CAGCCCAG  -0.177
7. CATAGATG  -0.173
8. GCATGGAA  -0.169
9. ATTTGCCG  -0.168
10. AGAGTCAG  -0.145
11. TCCCTCCA  -0.134
12. CCCCAGGA  -0.128
13. CCTCTTCC  -0.127
14. AGAGGCCC  -0.108
15. CCACTTTC  -0.101
16. AAAAGCAG  -0.0944
17. AAAGGGAA  -0.0936
18. CATCTCTC  -0.0882
19. GCCCTCCA  -0.0877
20. CGGGTAAG  -0.078
21. ACTGCGCA  -0.0699
22. CTCACATC  -0.0546
23. GGCAAATA  -0.0519
24. CACAGAGA  -0.0512
25. CGCCTGAG  -0.0453
26. GCCGCGAA  -0.0427
27. CCCATTAA  -0.0317
28. ACAGAGTA  -0.0251
29. ATCGCTCA  -0.0114
30. CAACTAAG  -0.00117
31. ACTAAAGA  0.00061
32. CCCAAGGA  0.00233
33. ACGATGGA  0.00241
34. GTGATGTA  0.013
35. CCTCGAGC  0.0178
36. CAATGCAA  0.0301
37. ACAGTATG  0.0365
38. AAACTTCT  0.0376
39. ACTCGAGG  0.0452
40. TCCGCGAA  0.05
41. TCCATAAA  0.061
42. ATACAATG  0.0742
43. ACCATAAG  0.0852
44. ACCCAGGG  0.0854
45. ACCGATAC  0.0986
46. AGAGTAAC  0.108
47. CCATAAAA  0.12
48. GCCATAAC  0.12
49. GTACACAA  0.12
50. TCCATTAA  0.13
51. CGGGTAAA  0.144
52. CCCATAAA  0.161
53. CCAGGTAC  0.17
54. GAAGGTAC  0.178
55. ACCCTCCT  0.189
56. CAAGGTAA  0.191
57. AGCGTAAC  0.199
58. CCCAAAGG  0.23
59. CCCATAAG  0.236
60. AAAGGTAG  0.247
61. CCAAAAAG  0.248
62. AAAGGTGA  0.25
63. ACCATAAT  0.255
64. GGTGTAAC  0.262
65. CCAAAGGG  0.267
66. GGGGTAAA  0.269
67. TAAGGTAA  0.271
68. AAAGGTAT  0.293
69. CAAGGTAG  0.303
70. CCCCAGGG  0.319
71. GAAGGTAA  0.319
72. CCCAAGGG  0.326
73. CCTCGAGG  0.331
74. CCAAAAGG  0.337
75. ACCCTCCC  0.339
76. ACCCTCCA  0.341
77. ACCATTAA  0.348
78. CGGGTAAC  0.351
79. CCCATAAC  0.355
80. CAAGGTAC  0.357
81. ACCGCGAA  0.359
82. AAAGGTAA  0.361
83. GGGGTAAC  0.37
84. ACCATAAA  0.384
85. ACCATAAC  0.399
86. AGGGTAAC  0.405
87. AAAGGTAC  0.426
